High-throughput results deposited in PubChem BioAssay by several laboratories.
Shown are actives, neighbours in structure and some others; about 3.4% of the full set was active somewhere.
GalR3 antag: GalR3 antagonists in HEK293 cells, primary screen, cell-based, fluorescence readout; inhibition, % at 3 µM; 0.44% of 360,000 active; HEK293 GalR3-CNG cAMP membrane potential fluorescence; galR3 body fused to GalR1 C-terminus; AID 651719, 2012;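 active = inhibition above the screen-wide average plus 3 SD, cut at about 13% in these data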;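 also: forskolin and galanin both at EC90 stimulate the cells; cAMP rise reported by CNG channel membrane potential dye signal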
H9c2 protect: cardioprotection against H2O2-induced cell death, primary screen, uHTS, H9c2 cells, ATPLite luminescence | 0.63% of 360,000 active | H9c2 cardiomyocytes, H2O2 injury protection, 2 h | protection from H2O2 cell death, % at 20 µM;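 active = compounds giving at least 50% protection of heart cells from peroxide-induced death in the single-dose screen, raw or plate-pattern-corrected value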
FXN GAA850 act: FXN promoter activators, primary screen, cell-based, luciferase luminescence, HEK293 lucGAA850. HEK293 lucGAA850 FXN promoter luciferase reporter, 24 h; percent of 10 µM SAHA response. AID 540364, 2011. activation, % at 6 µM. 0.56% of 360,000 active;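 active = activation above the average of all compounds screened plus 3 SD, cutoff fixed separately per campaign, cut at about 7.5% in these data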
Gli-Sufu block: Gli-Sufu pathway antagonists, primary screen, luciferase luminescence, Sufu-KO-LIGHT cells, uHTS | 0.74% of 340,000 active | Sufu-KO-LIGHT fibroblasts, Gli luciferase reporter luminescence | inhibition, % at 5 µM;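 active = inhibition above about 55%, limit read from the data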
SMARCA2 act: SMARCA2 (BRM) function activators, primary screen, cell-based, luminescence, high throughput. MG213 cells, MMTV-luciferase reporter, dexamethasone, overnight. 1% of 370,000 active. activation, % at 9.1 µM; in the data active = activation above about 7.8%
COUP-TFII inh: NR2F2 transcriptional activity inhibitors, primary screen, cell-based, luciferase reporter, HEK293T, luminescence | HEK293T NGFI-A luciferase reporter | inhibition, % at 8.6 µM | 0.7% of 370,000 active | COUP transcription factor 2 (Homo sapiens), P24468;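 active = inhibition above a per-plate cutoff, mean inhibition of test wells between control levels plus 3 SD, cut at about 38% in these data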;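 also: cells cotransfected with COUP-TFII expression vector driving the NGFI-A reporter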
Target sequence (P24468 whole entry, looked up): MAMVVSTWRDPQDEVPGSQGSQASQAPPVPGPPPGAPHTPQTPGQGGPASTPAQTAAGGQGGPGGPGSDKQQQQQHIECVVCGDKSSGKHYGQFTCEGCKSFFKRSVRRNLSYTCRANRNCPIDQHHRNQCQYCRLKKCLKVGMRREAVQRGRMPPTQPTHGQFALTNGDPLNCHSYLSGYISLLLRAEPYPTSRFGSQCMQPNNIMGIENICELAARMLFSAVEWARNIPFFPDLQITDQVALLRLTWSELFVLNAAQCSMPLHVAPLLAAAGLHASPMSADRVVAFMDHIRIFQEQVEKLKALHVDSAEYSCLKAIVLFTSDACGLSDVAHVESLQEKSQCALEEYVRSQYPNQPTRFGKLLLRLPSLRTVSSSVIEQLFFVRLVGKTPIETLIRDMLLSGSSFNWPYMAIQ
Gli-Sufu confirm: Gli-SUFU pathway antagonists, confirmation, single concentration, luciferase luminescence, Sufu-KO-LIGHT cells; shares compounds with Gli-Sufu block; Gli luciferase reporter; inhibition, % at 5 µM; 40% of 2,500 active;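 active = mean inhibition at 5 µM reaching about 45%, limit read from the data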
SufuKO cytotox: cytotoxicity in Sufu-KO-LIGHT cells, confirmation, cytotoxicity control for Gli-SUFU antagonist project, cell-based, ATP luminescence, single concentration. shares compounds with Gli-Sufu block. cytotoxicity, % at 5 µM. 32% of 2,500 active;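 active = mean cytotoxicity at 5 µM above about 25%, limit read from the data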;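 also: cells exposed to compound overnight for roughly 16 to 18 hours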
Wnt3a counter: Wnt3a reporter signal inhibition, confirmation, counter-screen for Gli-SUFU antagonist project, Wnt-LIGHT cells, luminescence, single concentration. shares compounds with Gli-Sufu block. Wnt3a-driven luciferase reporter. 20% of 2,500 active. inhibition, % at 6.25 µM;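 active = mean inhibition above about 25%, limit read from the data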
Each line names hits and unclear results; the compound was inactive in the other large screens (follow-up assays come after a bar, where shown).

CC(C)(C)c1ccc(C(=O)NC(=S)Nc2ccc(N3CCOCC3)cc2)cc1	Gli-Sufu block 60 | Gli-Sufu confirm 52 | SufuKO cytotox inactive | Wnt3a counter inactive
Cc1ccc(C(=O)O)cc1NC(=O)Nc1ccc2c(c1)OCO2	Gli-Sufu block 56 | Gli-Sufu confirm inactive | SufuKO cytotox inactive | Wnt3a counter inactive
O=C(CSc1oc(-c2ccccc2)nc1S(=O)(=O)c1ccc(F)cc1)NCC1CCCO1 (centres undefined)	none
CCN(CC)CCN1C(=O)C2C(C(=O)Nc3ccc(C(C)C)cc3)C3C=CC2(O3)C1C(=O)NC1CCCCC1 (centres undefined)	none
OCCC1CN(Cc2ccccc2O)CCN1CCCc1ccccc1 (centres undefined)	none | Gli-Sufu confirm inactive | SufuKO cytotox inactive | Wnt3a counter inactive
Cc1ccc(S(=O)(=O)N(Cc2ccccc2)c2ccccc2C(=O)NCc2ccco2)cc1	Gli-Sufu block 96 | Gli-Sufu confirm inactive | SufuKO cytotox inactive | Wnt3a counter inactive
O=C(NCc1ccccc1)C(CCc1ccccc1)n1c(=O)c(-c2ccccc2)nc2ccccc21 (centres undefined)	none (no result: H9c2 protect, FXN GAA850 act, Gli-Sufu block)
O=C(CCCN1C(=O)/C(=C/c2ccco2)SC1=S)Nc1ccccc1C(=O)O	none
Cc1nn(-c2ccccc2)c2sc(C(=O)NC3CCCC3)cc12	none (no result: GalR3 antag, H9c2 protect, FXN GAA850 act, Gli-Sufu block)
Cc1csc(NC(=O)CCc2nc3ccccc3s2)n1	Gli-Sufu block 99 | Gli-Sufu confirm inactive | SufuKO cytotox inactive | Wnt3a counter inactive
Cc1cccc(-c2ccc3ncnc(NCc4cccnc4)c3c2)c1	none
COc1cccc2cc(C(=O)NCCN3CCOCC3)c(=O)oc12	none
Cc1ccc(C(=O)N2CCN(c3ncc(C(F)(F)F)cc3Cl)CC2)s1	Gli-Sufu block 58.2 | Gli-Sufu confirm inactive | SufuKO cytotox inactive | Wnt3a counter inactive
Cc1ccc(N/N=C(\C#N)C(=N)N2CCCCC2)cc1	none
Cc1cc(C)c[n+](C(C)C(=O)c2ccc(-c3ccccc3)cc2)c1 (centres undefined)	Gli-Sufu block 79.9 | Gli-Sufu confirm 78.9 | SufuKO cytotox inactive | Wnt3a counter inactive
CC(C)N(CCCNC(=O)c1nn(C)c2c1CS(=O)(=O)c1ccccc1-2)Cc1ccccc1	Gli-Sufu block 61 | Gli-Sufu confirm inactive | SufuKO cytotox inactive | Wnt3a counter inactive
Cc1cc(N2CC(C)OC(C)C2)nc(C(C)C)n1 (centres undefined)	none | Gli-Sufu confirm inactive | SufuKO cytotox inactive | Wnt3a counter inactive
COc1ccccc1OC(C)C(=O)Nc1ccccc1C(=O)NCc1cccnc1 (centres undefined)	Gli-Sufu block 56.0 | Gli-Sufu confirm inactive | SufuKO cytotox inactive | Wnt3a counter inactive
COc1ccc(C)cc1NC(=O)CCN1CCN(c2ccccc2F)CC1	Gli-Sufu block 59 | Gli-Sufu confirm inactive | SufuKO cytotox inactive | Wnt3a counter inactive
CCCCCC[C@H](CN(CCCC)S(C)(=O)=O)c1ccccc1	none (no result: GalR3 antag, H9c2 protect, FXN GAA850 act, Gli-Sufu block)
N/C(=N/O)c1ccccc1N1CCC(Cc2ccccc2)CC1	Gli-Sufu block 78 | Gli-Sufu confirm 74 | SufuKO cytotox 36 | Wnt3a counter inactive
CCn1cc[n+](C)c1P(c1ccccc1)c1ccccc1	none | Gli-Sufu confirm 55 | SufuKO cytotox inactive | Wnt3a counter inactive
Nn1c(SCC(=O)Nc2cccc3ccccc23)nnc1-c1cc(-c2ccc(Cl)cc2)n[nH]1	none (no result: GalR3 antag, H9c2 protect, FXN GAA850 act, Gli-Sufu block)
O=C(c1ccc(Cl)cc1)c1cc([N+](=O)[O-])ccc1N1CCOCC1	none | Gli-Sufu confirm 51 | SufuKO cytotox 47 | Wnt3a counter inactive
